Source: PubChem BioAssay (National Center for Advancing Translational Sciences (NCATS))
Tau fluor counter – counter-screen for tau fibril formation inhibitors; hit rate 0.93% among 280,000; Potency, µM (top dose mostly 57.7 µM); tau K18 P301L Alexa594 fluorescence, heparin fibrillization; note: nearly all actives have a fitted effect of over 55% in size
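Human tau K18 P301L (15 uM unlabeled, 0.24 uM Alexa 594-labeled) in 100 mM sodium acetate pH 7 with 20 uM heparin, 6 hr at 37 C. ThT 30 uM added, 1 hr ambient; Alexa 594 FP and total fluorescence read at 555/632 nm.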
Sfp PPTase inh – inhibitors of Bacillus subtilis Sfp phosphopantetheinyl transferase; Q9F4F7; Biochemical Sfp PPTase activity, qHTS; Potency, µM, usual class: inhibitors; hit rate 3.5% among 310,000; AID 1490;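 note: the enzyme is Sfp with the accession as filed and its product quenches rhodamine fluorescence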
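Step 1, compound plus 15 nM Sfp-PPTase, 15 min, room temperature. Step 2, add rhodamine-CoA (5 uM) and BHQ-2-YbbR (12.5 uM). Step 3, read 525/598 nm fluorescence at 0 and 30 min.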
Tau fibril ThT – blocks human tau fibril formation measured by thioflavin T. P10636. Potency, µM (titrated, usually from 57.4 µM), hits mostly inhibitors. hit rate 2.1% among 270,000. recombinant tau K18 P301L (four-repeat tau fragment), heparin-induced fibrillization, ThT fluorescence; note: nearly all actives have a fitted effect of over 55% in size
Target sequence (P10636 561-689 P618L limits assumed): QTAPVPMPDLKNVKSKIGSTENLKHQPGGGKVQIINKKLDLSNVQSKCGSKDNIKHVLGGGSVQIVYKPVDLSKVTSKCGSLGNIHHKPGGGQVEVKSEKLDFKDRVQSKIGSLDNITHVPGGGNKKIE
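Aggregation was driven by heparin (20 uM final) acting on recombinant tau […] bearing P301L in 100 mM sodium acetate pH 7; fibrils were detected with Thioflavin T.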
G9a inh – blocks human histone lysine methyltransferase G9a. AID 504332. hit rate 8.8% among 350,000. G9a H3K9 monomethylation, AlphaScreen, 2 h. Potency, µM (top dose mostly 102 µM), usual class: inhibitors. Q96KQ7; note: nearly all actives have a fitted effect of over 75% in size
Target sequence (Q96KQ7 913-1193 limits assumed): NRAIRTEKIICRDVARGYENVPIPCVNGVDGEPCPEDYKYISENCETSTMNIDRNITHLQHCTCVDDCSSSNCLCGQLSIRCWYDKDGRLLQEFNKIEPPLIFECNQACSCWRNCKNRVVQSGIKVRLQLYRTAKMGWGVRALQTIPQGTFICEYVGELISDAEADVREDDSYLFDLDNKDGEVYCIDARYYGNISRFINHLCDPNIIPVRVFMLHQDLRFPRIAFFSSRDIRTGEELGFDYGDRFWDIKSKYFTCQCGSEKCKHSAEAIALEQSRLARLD
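Step 1: enzyme (final 20 nM) with compound, 15 min RT. Step 2: substrate peptide 500 nM and SAM 20 uM, 2 h RT. Step 3: anti-H3K9me1 antibody and AlphaScreen beads, 10 min, then plate read.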
FBPA coupling cs – inhibits coupling enzyme system, counter-screen for aldolase hits | coupling enzyme system counterscreen, AmpLite Red fluorescence | activity change, negative = inhibition, % at 58.2 µM, hits read low | hit rate 0.67% among 290,000 | AID 2472; in the data active = activity change below about -30%
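Fluorescence at 525 nm excitation and 598 nm emission measured inhibition of the coupled detection system without aldolase. Compounds (at 57.5 uM final) were preincubated 10 min at room temperature with coupling enzyme reagent before a 20 min substrate/AmpLite Red step.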
Tau FP inhib – tau fibrillization inhibition (FP); K18 P301L tau heparin fibrillization, Alexa594 FP, 6 h; hit rate 0.39% among 280,000; Potency, µM (highest dose often 57.7 µM), most hits filed as inhibitors; P10636; note: nearly all actives have a fitted effect of over 55% in size
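Human K18 P301L fragment (15 uM unlabeled plus 0.24 uM Alexa 594-labeled) in 100 mM sodium acetate pH 7 with compound, aggregation induced by 20 uM heparin for 6 hr at 37 C. ThT (30 uM) added for 1 hr, then Alexa 594 FP read.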
A number is an active result; 0 = inactive; ? = inconclusive; - = no result given; ! = not confirmed by another sample; [ ] = remark or other dose. Rows were chosen to be rich in hits. Some 11% of all compounds tested hit in one or more screens of this group. Unless noted, calls come from the whole dose curve; as a rule, active = well fitted curve in the direction sought with a large enough effect; inconclusive = small, poorly fitted or top-dose-only effect, or another doubt; inactive = no such curve, though single readings can be large; an effect the other way counts as inactive or inconclusive.

SMILES	Tau fluor counter	Sfp PPTase inh	Tau fibril ThT	G9a inh	FBPA coupling cs	Tau FP inhib
Clc1cccc(CN2CCN(Cc3ccco3)CC2)c1	-	?	-	7.94µM	0	-
CCN(C(=O)CCN1C(=O)/C(=C/c2ccccc2)SC1=S)C1CCS(=O)(=O)C1 (centres undefined)	-	0	-	0	-	-
Cn1c(CCNC(=O)c2cccs2)n[nH]c1=S	0	0	0	22.4µM	0	0
CCn1ccnc1CN(C)C(=O)CCc1nnc(CCC2CCCCC2)o1	0	0	0	?	0	0
CCc1cc2c3c(c1)C1(C(=O)N3C(C)(C)C=C2C)C(C#N)=C(N)Oc2[nH]c(=O)[nH]c(=O)c21 (centres undefined)	?	0	14µM	50µM	0	?
CN1C(=O)/C(=C2/C=CC=CN2C)OC1=S	0	56.2µM	?	31.6µM	0	0
CCC(=C(c1ccc(OC)cc1)c1ccc(OC)cc1)c1cn(CC(O)CN(CCO)CCO)c2ccccc12 (centres undefined)	13µM[quencher]	?	?	40µM	0	0
CCC(=O)N1CCc2cc(S(=O)(=O)N(C)c3cccc(C)c3)ccc21	0	-	0	0	-	0
CCCCC/C=C\C/C=C\CCCCCCCC(=O)O[C@@H](CO)COC(=O)CCCCCCCCCCCCCCCCC	0	0	0	0	0	0
COc1cc(Cl)c(NS(=O)(=O)c2ccc3[nH]c(=O)ccc3c2)c(OC)c1	0	-	0	0	-	0
Cc1onc(-c2ccccc2)c1C(=O)/C=C/N(C)C	0	0	0	0	0	0
NC(=O)CC(NC(=O)c1ccccc1)c1ccc(N2CCCCCC2)c([N+](=O)[O-])c1 (centres undefined)	-	0	-	50µM	0	-
Cc1cc(NC(=S)NC(=O)c2ccco2)c2ccccc2n1	0	28µM	?	?	0	0
Cc1ccc(NC(=O)CSC2=C(C#N)C(c3ccco3)C3=C(CCCC3=O)N2)cc1 (centres undefined)	0	10µM	0	0[12.7 µM]	0	0
Cc1ccc(Cl)cc1N1CCN(CCNC(=O)Nc2ccccc2Cl)CC1	?	-	?	0	-	?
CC(=O)N[C@@H](C)c1nc2ccccc2n1CCCN1CCN(c2nc(-c3ccc(C)cc3)cs2)CC1	-	0	-	45µM	0	-
CCOC(=O)C1=C(N)OC2=C(C(=O)CCC2)C1c1cccs1 (centres undefined)	0	?	0	?	-40.2	0
CCCC(=O)OCCNc1cc(Sc2nc3ccccc3[nH]2)c2nonc2c1[N+](=O)[O-]	0	10µM	?	?	0	0
O=[N+]([O-])c1ccc(Sc2n[nH]c(-c3ccncc3)n2)nc1	0	?	0	45µM	0	0
COc1ccc2c(C)c(C(=O)O)oc2c1	0	0	0	0	0	0
CCOC(=O)C1CCC(CN(Cc2ccc(Cl)cc2)S(=O)(=O)c2cccc(Cl)c2C)CC1 (centres undefined)	0	-	0	0	-	0
COc1ccccc1CNC(=O)COc1cccc(-n2cnnn2)c1	-	-	-	0	-	-
COc1ccc(NC(=O)C2CSC3c4ccccc4C(=O)N23)cc1 (centres undefined)	0	0	0	28µM	0	0
CCOC(=O)Cn1nnnc1CN(Cc1ccc(OC)cc1)Cc1cc2cc(C)cc(C)c2[nH]c1=O	0	35.5µM	0	22.4µM	0	0
COc1cc2c(CCNC(C)=O)c[nH]c2cc1O	0	-	0	20µM!	-	0
SMILES	Tau fluor counter	Sfp PPTase inh	Tau fibril ThT	G9a inh	FBPA coupling cs	Tau FP inhib
Cc1cc(C)c(NC(=O)c2ncoc2-c2ccco2)c(C)c1	0	-	0	0	-	0
COc1ccc(CC(=O)Nc2ncc([N+](=O)[O-])s2)cc1OC	0	25µM	?	11µM	0	0
Cc1cc(F)ccc1NCc1cc2c(cc1[N+](=O)[O-])OCO2	?	0	?	0	0	0
CC(=O)NCCNc1ccnc(-c2ccccc2C)n1	-	0	-	0[0.501 µM]	0	-
Cc1nc2ncccn2c1-c1csc(NCc2ccco2)n1	0	8.91µM	0	?	0	0
O=C(CNC(=O)c1ccc(F)cc1)N/N=C/c1cc(Br)ccc1OC(=O)/C=C/c1ccco1	0	25.1µM	0	0	0	0
CC(C)CC(=O)N=Nc1c(O)[nH]c2ccccc12	0	0	0	0	0	0
Cc1ccccc1CNC(=O)c1ccc2c(c1)N(Cc1ccccc1)CCS2	?	-	0	0	-	0
O=C(CSc1ccc(Cl)cc1)N1CCN(c2ccc(Cl)cc2[N+](=O)[O-])CC1	0	0	?	20µM	-	0
CCS(=O)(=O)N1CCN(Cc2c[nH]c3ccccc23)CC1	0	0	0	14.1µM	0	0
O=C1C(NS(=O)(=O)c2cccs2)=C(N2CCOCC2)C(=O)c2ccccc21	?	0	16µM	40µM	0	?
COc1ccc(C2c3c(ncn(Cc4ccco4)c3=N)Oc3ccc4ccccc4c32)cc1 (centres undefined)	0	0	0	?	0	0
O=C1CCN2C=Nc3cccc4ccc1c2c34	0	0	?	0[2.33 µM]	-30.5	0
COc1cc(N2CCCC2)ccc1C=O	0	0	0	0	0	0
COc1ccc(-c2nc(-c3ccc4c(c3)OCO4)[nH]c2-c2ccc(OC)cc2)cc1	0	0	0	0	0	0
NC(=O)c1cc([N+](=O)[O-])c(Cl)cc1NCc1cccnc1	-	-	-	0[2.33 µM]	-	-
OCC(CO)(CO)N=Cc1c(O)ccc2ccccc12	?	0	25µM	1.4µM	0	?
CC(C)C/C(O)=C/c1nc2cc(Cl)ccc2oc1=O	0	56µM	0	35µM	0	0
Cc1noc(NS(=O)(=O)c2ccc(NC(=O)C34CC5CC(C3)CC(n3cnc(Cl)n3)(C5)C4)cc2)c1C	0	0	0	0	0	0
Cc1ccc(-c2n[nH]c(=S)n2/N=C/c2ccc(C)o2)cc1	0	71µM	0	0.89µM	0	0
Cc1ccc(OCCCNCCO)c(Br)c1	0	0	0	0	0	0
O=C(CN(c1cc(C(F)(F)F)ccc1Cl)S(=O)(=O)c1ccccc1)NCCc1ccccc1	?	-	0	?	-	0
O=C(O)COc1ccc(Br)cc1/C=N/O	0	0	0	56µM	0	0
CC(=O)NC(c1cccs1)c1cc([N+](=O)[O-])c2cccnc2c1O (centres undefined)	0	1µM	?	7.9µM	0	0
CN(CC1CCOCC1)C(=O)CC1C(=O)NCCN1Cc1cccc(C(F)(F)F)c1 (centres undefined)	-	0	-	0[12.7 µM]	0	-
SMILES	Tau fluor counter	Sfp PPTase inh	Tau fibril ThT	G9a inh	FBPA coupling cs	Tau FP inhib
CSc1ncc(C(=O)Nc2cccc(C)c2C)c(-c2ccccc2)n1	0	-	?	0	-	0
Oc1c(C(c2ccccc2)N2CCc3ccccc3C2)sc2ncnn12 (centres undefined)	0	79µM	0	4µM	0	0
C1=CCC(CN2CCN(C3CCCCCC3)CC2)CC1 (centres undefined)	0	?	0	7.94µM	0	0
O=C(NC(=S)Nc1ccc(N2CCOCC2)cc1)c1ccc(Cl)cc1	0	0	?	?	0	0
CC(C)(C)c1ccc(OCC(=O)Nc2c(C(=O)c3ccc(F)cc3)oc3ccccc23)cc1	0	-	0	0	-	?
CCOc1ccccc1NC(=O)C1CCCN1S(=O)(=O)c1ccccc1C(F)(F)F (centres undefined)	-	-	-	0	-	-
O=C1Cc2ccccc2C(=O)N1c1ccc(F)cc1Cl	-	0	-	50.1µM	0	-
Cc1occc1C(=O)NCCCCc1ccccc1	0	18µM	0	0[12.7 µM]	0	0
